# Measured values as given in PubChem BioAssay (NCI).
# Compounds without any hit were thinned out: in the full panel of roughly 79,000, 15% have a hit. Unmarked numbers belong to inactive results. The source made the active and inactive calls. No stated cut-off is given here; in the data, active means growth inhibition above about 70%; inactive means the rest.
# Assays:
# [1] = NCI Yeast Anticancer Drug Screen. Data for the rad50 strain (AID 155);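 further: 0% = growth of vehicle-only cultures of the same strain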; details: S. cerevisiae rad50 strain growth inhibition, hits give high values
# Outline: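 Relative growth inhibition (compound vs vehicle) was measured in yeast with a defined repair-gene alteration.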
# [2] = NCI Yeast Anticancer Drug Screen. Data for the mec2-1 strain (AID 157); details: S. cerevisiae mec2-1 strain, hits give high values
# Outline: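 mec2-1 yeast strain, carrying an alteration in DNA damage repair or cell cycle control, was exposed to compounds; growth inhibition was measured relative to vehicle-treated controls.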
# [3] = NCI Yeast Anticancer Drug Screen. Data for the sgs1 mgt1 strain (AID 161);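 further: 0% = growth of cultures given vehicle only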; details: S. cerevisiae sgs1 mgt1 strain, hits give high values
# Outline: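 Growth of a repair-deficient yeast mutant was monitored after compound treatment and expressed as inhibition relative to vehicle-treated cultures.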
# [4] = NCI Yeast Anticancer Drug Screen. Data for the cln2 rad14 strain (AID 165);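 further: 0% = growth equal to vehicle treated cultures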; details: S. cerevisiae cln2 rad14 strain, hits give high values
# Outline: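 Yeast carrying cln2 and rad14 alterations (cell cycle control and DNA damage repair) were exposed to compounds. Growth inhibition was measured against vehicle-treated controls.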
# [5] = NCI Yeast Anticancer Drug Screen. Data for the bub3 strain (AID 167); details: S. cerevisiae bub3 mutant strain, hits give high values
# Outline: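 Screening used yeast with an engineered genetic alteration affecting cell cycle control. Compound-exposed cultures were compared with vehicle cultures, and reduced growth was taken as inhibition.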
# [6] = NCI Yeast Anticancer Drug Screen. Data for the mlh1 rad18 strain (AID 175); details: S. cerevisiae mlh1 rad18 strain growth inhibition, hits give high values
# Outline: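 Growth inhibition of the yeast strain was measured after compound exposure and expressed relative to vehicle-treated controls. The strain carries defined defects in DNA damage repair.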
# [7] = at 5.0 µM (retest, dose inferred, filed as 0.5)
# [8] = at 50.0 µM (retest, dose inferred, filed as 5.0)
Structure (SMILES),"growth inhibition [1, 7]","growth inhibition [1, 8]",growth inhibition ([1]; at 50.0 µM),"growth inhibition [2, 7]","growth inhibition [2, 8]",growth inhibition ([2]; at 50.0 µM),"growth inhibition [3, 7]","growth inhibition [3, 8]",growth inhibition ([3]; at 50.0 µM),"growth inhibition [4, 7]","growth inhibition [4, 8]",growth inhibition ([4]; at 50.0 µM),"growth inhibition [5, 7]","growth inhibition [5, 8]",growth inhibition ([5]; at 50.0 µM),"growth inhibition [6, 7]","growth inhibition [6, 8]",growth inhibition ([6]; at 50.0 µM)
COc1ccc(C2CN(C(=O)c3ccccc3)N=C(c3ccccc3)O2)cc1 (configuration not stated),-1%,-16%,93.7% (active),-8%,1%,93.2% (active),1%,-46%,93.7% (active),-5%,-8%,90.2% (active),-4%,-67%,90% (active),-6%,-6%,95% (active)
Cc1ccc(N=Nc2ccc(N)c3ccccc23)c(S(N)(=O)=O)c1,-4%,38%,27.1%,0%,24%,1.95%,-1%,51%,44.9%,-2%,29%,70.8% (active),-6%,61%,22.2%,0%,61%,13.1%
CC(C)Cc1ccc(C(C)/C=C2\CCC(CN3CCCCC3)C2=O)cc1 (configuration not stated),93% (active),98% (active),92.3% (active),90% (active),99% (active),94.2% (active),84% (active),98% (active),94.2% (active),80% (active),99% (active),92.7% (active),98% (active),98% (active),93.2% (active),94% (active),98% (active),89.6% (active)
CC(C)OC(=O)Oc1c(Cl)c(Cl)c(Cl)c(Cl)c1Cl,-3%,97% (active),62%,0%,99% (active),50.6%,-2%,98% (active),55%,5%,98% (active),15.9%,2%,99% (active),74.4% (active),-1%,96% (active),56.8%
O=C1NC(=O)c2cccc3cccc1c23,20%,68%,88.4% (active),7%,25%,52.6%,4%,37%,80.3% (active),-5%,20%,64.5%,3%,22%,63.1%,7%,55%,84.5% (active)
Cc1cccc(N2C(=O)c3ccccc3C2(c2ccccc2)N2CCCCC2)c1 (configuration not stated),-1%,-5%,65%,0%,-1%,28%,4%,2%,73.7% (active),2%,-2%,75.3% (active),-2%,-6%,50.3%,-2%,-9%,58.5%
Cc1cc(C(=O)O)c(C)c2c1sc1ccccc12,6%,87% (active),76.8% (active),3%,79% (active),27.2%,12%,82% (active),62.8%,-64%,81% (active),42%,-11%,-14%,51.1%,0%,81% (active),81.2% (active)
CCCCCN(C(=O)CCl)c1ccccc1,2%,36%,55.7%,-3%,14%,35.2%,-1%,19%,53.7%,3%,5%,13.8%,-4%,6%,50.5%,-2%,24%,67.6%
CN1CCN(CCSC2Cc3cc(Cl)ccc3Sc3ccccc32)CC1 (configuration not stated),29%,29%,93% (active),5%,5%,91.8% (active),19%,19%,92% (active),1%,1%,91.6% (active),16%,16%,93.8% (active),29%,29%,92.5% (active)
